This passage reports outcome and AC50 results from PubChem BioAssay (EPA / NIEHS).

A short description of assay [1]: NVS_IC_rCaBTZCHL: NovaScreen (NVS) Ion Channel Assay for Calcium Channel, Type L, Benzothiazepine Site (CaBTZCHL) (AID 2283337). In outline: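 Rat cortical membrane preparation, cell-free. Radioligand displaced by test chemical; 1.5 h incubation; filtration, scintillation count. DMSO = negative control/baseline. Primary: duplicate, 25 uM; secondary: concentration series.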

The target in assay [2] is Estrogen receptor beta (Homo sapiens) (UniProt Q92731). The experiment in a line: OT_ER_ERbERb_0480: Odyssey Thera (OT) 8-hour HEK293T Protein-Complementation Assay for Estrogen Receptor-beta/-beta Homodimer (AID 2283357).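 Further: active means signal gain over DMSO baseline.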 In short, it runs like this:
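Fluorescence gain from complemented reporter fragments on ER-beta LBD homodimer in HEK293T was quantified against DMSO controls after 8 h treatment, fixation in 4% formaldehyde and Draq5 staining.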

For assay [3], the target named is human Androgen Receptor (AR), AR (gene 367) (UniProt P10275). The experiment in a line: NVS_NR_hAR: NovaScreen (NVS) Nuclear Receptor Binding Assay for human Androgen Receptor (AR) (AID 2283332). In outline: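 Actives from a duplicate 25 uM single-point screen went on to concentration series. Read-out after 20 h was scintillation counting of displaced radioligand in LnCAP extract, with DMSO as baseline.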
Chain of human Androgen Receptor (AR), AR (gene 367) (P10275 whole entry, looked up): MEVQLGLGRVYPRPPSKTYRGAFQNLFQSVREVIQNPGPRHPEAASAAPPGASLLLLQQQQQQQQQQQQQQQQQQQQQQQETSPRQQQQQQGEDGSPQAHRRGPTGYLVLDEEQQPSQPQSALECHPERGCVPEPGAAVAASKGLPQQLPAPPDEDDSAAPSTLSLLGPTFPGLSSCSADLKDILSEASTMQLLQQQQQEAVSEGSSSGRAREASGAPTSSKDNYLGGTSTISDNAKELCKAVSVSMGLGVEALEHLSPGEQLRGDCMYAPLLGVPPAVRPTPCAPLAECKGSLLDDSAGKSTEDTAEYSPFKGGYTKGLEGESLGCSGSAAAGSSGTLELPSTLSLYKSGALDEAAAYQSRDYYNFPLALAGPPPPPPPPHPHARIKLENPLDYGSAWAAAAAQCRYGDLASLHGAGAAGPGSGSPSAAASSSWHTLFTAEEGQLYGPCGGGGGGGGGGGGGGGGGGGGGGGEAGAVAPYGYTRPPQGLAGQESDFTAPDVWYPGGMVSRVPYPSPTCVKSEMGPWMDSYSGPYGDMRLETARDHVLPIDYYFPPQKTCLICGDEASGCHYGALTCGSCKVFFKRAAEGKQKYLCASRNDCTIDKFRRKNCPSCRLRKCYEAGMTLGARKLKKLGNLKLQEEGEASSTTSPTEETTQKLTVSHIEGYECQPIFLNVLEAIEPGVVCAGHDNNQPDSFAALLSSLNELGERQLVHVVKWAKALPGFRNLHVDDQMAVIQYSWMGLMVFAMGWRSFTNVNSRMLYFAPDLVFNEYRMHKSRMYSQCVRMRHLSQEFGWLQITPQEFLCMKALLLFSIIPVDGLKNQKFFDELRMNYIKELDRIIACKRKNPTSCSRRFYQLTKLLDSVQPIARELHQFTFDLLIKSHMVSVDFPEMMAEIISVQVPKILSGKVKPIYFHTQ

The target in assay [4] is chimpanzee Androgen Receptor (AR), AR (gene 747460) (UniProt O97775). In words: NVS_NR_cAR: NovaScreen (NVS) Nuclear Receptor Binding Assay for chimpanzee Androgen Receptor (AR) (AID 2283346). In outline: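 Cell-free radioligand displacement using receptor protein extracted from Sf9/Sf21 cells; bound radioligand measured by scintillation counting 72 hours after chemical dosing. Loss of signal versus DMSO baseline indicates binding; primary screen single-concentration in duplicate at 25 uM, actives followed in concentration series.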
Chain of chimpanzee Androgen Receptor (AR), AR (gene 747460) (O97775 whole entry, looked up): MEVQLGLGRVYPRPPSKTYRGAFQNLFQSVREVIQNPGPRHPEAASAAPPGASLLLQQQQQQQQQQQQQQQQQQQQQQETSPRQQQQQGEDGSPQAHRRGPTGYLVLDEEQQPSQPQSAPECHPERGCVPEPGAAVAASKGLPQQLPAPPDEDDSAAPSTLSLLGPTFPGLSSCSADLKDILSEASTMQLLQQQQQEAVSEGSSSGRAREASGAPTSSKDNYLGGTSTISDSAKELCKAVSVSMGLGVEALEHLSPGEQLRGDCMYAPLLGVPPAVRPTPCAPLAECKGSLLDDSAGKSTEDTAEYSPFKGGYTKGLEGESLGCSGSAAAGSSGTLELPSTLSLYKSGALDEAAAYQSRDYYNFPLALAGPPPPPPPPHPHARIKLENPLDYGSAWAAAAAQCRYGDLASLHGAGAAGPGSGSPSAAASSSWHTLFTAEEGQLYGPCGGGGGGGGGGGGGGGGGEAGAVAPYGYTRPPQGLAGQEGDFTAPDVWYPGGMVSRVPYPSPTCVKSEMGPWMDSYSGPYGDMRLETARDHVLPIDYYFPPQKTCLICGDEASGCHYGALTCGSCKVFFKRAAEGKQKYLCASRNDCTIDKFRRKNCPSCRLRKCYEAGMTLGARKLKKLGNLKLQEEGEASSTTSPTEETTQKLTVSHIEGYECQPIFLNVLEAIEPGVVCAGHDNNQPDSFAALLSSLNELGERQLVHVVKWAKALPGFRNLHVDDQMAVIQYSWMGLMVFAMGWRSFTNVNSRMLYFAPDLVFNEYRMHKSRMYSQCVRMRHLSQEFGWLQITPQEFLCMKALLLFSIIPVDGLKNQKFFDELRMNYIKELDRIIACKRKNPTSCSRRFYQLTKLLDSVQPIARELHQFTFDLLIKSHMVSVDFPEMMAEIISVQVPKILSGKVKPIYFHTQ

Assay [5] deals with rat Mineralocorticoid Receptor (MR), Nr3c2 (gene 25672) (UniProt P22199). In words: NVS_NR_rMR: NovaScreen (NVS) Nuclear Receptor Binding Assay for rat Mineralocorticoid Receptor (MR) (AID 2283355). In short, it runs like this: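 Single-concentration duplicate screen (25 uM) of radioligand binding in adrenalectomized rat brain supernatant; scintillation detection 24 h after dosing. Positive and negative controls ran on each plate, and confirmed actives went to concentration-response.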

A further assay addresses PGR (gene 5241) (UniProt P06401). In words: NVS_NR_hPR: NovaScreen (NVS) Nuclear Receptor Binding Assay for human Progestron Receptor (PR) (AID 2283360). In outline: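 Competitive displacement of a labelled radioligand from T47D-derived receptor protein is measured in a cell-free format. Initial testing uses 25 uM in duplicate, with positive and negative controls on every plate.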

The target of assay [6] is human Peripheral-type Benzodiazepine Receptor (PBR), TSPO (gene 706) (UniProt P30536). In words: NVS_MP_hPBR: NovaScreen (NVS) Membrane Protein Assay for human Peripheral-type Benzodiazepine Receptor (PBR) (AID 2283331).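 Further: hits reduce radioligand binding relative to DMSO baseline.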 In outline:
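Using human colon-derived membranes, this one-endpoint binding test reads radioligand loss by scintillation after 1 h. Screening started at 25 uM in duplicate, with positive and negative controls on every plate, and actives moved to dose series.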

The target in assay [7] is Androgen Receptor/SRC-1 Co-activator, AR (gene 367) (UniProt P10275). The experiment in a line: OT_AR_ARSRC1_0960: Odyssey Thera (OT) 16-hour HEK293T Protein-Complementation Assay for Androgen Receptor/SRC-1 Co-activator (AID 2283353).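 Further: actives raise the signal above DMSO so potency reflects increased AR and SRC-1 complex.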 In short, it runs like this:
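Readout: 488 nm nuclear-to-cytoplasmic fluorescence ratio from imaging of at least 400 cells per image, 16 h post-dose. Reporter is Venus YFP complementation between AR and SRC-1 fusions, stably expressed in HEK293T; activity scored upward relative to DMSO.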

For assay [8], the target named is rat Peripheral-type Benzodiazepine Receptor (PBR), Tspo (gene 24230) (UniProt P16257). The experiment in a line: NVS_MP_rPBR: NovaScreen (NVS) Membrane Protein Assay for rat Peripheral-type Benzodiazepine Receptor (PBR) (AID 2283335). In short, it runs like this: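 Single-concentration duplicate screening at 25 uM preceded concentration-series retesting of actives. Binding of a specific radioligand to rat kidney membrane PBR was read by filtration radiodetection after 1 h, with plate-wise positive and negative controls.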
Chain of rat Peripheral-type Benzodiazepine Receptor (PBR), Tspo (gene 24230) (P16257 whole entry, looked up): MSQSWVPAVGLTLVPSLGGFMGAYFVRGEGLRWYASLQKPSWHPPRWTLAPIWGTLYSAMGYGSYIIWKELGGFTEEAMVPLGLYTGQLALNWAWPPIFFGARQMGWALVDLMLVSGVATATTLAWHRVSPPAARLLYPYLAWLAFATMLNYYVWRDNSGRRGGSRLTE

Assay [9] addresses Retinoic acid receptor alpha (Homo sapiens) (UniProt P10276). In words: NVS_NR_hRAR_Antagonist: NovaScreen (NVS) Nuclear Receptor Binding Assay for human Retinoic Acid Alpha Receptor Antagonism (RAR) (AID 2283358). In outline: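 Chemicals were first tested in duplicate at 25 uM, then actives in concentration series, in a cell-free TR-FRET antagonist binding format. Measurements were taken 2 hours after dosing and loss of signal was evaluated against DMSO controls.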

The target of assay [10] is human Peroxisome Proliferator-activated Receptor alpha (PPARa), PPARA (gene 5465) (UniProt Q07869). In words: NVS_NR_hPPARa: NovaScreen (NVS) Nuclear Receptor Binding Assay for human Peroxisome Proliferator-activated Receptor alpha (PPARa) (AID 2283359).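 Further: activity means loss of TR-FRET signal versus DMSO baseline.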 In short, it runs like this:
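One-hour incubation, cell-free extracted protein, TR-FRET binding readout; signal loss vs DMSO scored. Screen: 25 uM duplicates, confirmatory dose series for actives.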

Assay [11] addresses rat Thyrotropin Releasing Hormone Receptor (TRH), Trhr (gene 25570) (UniProt Q01717). The experiment in a line: NVS_GPCR_rTRH: NovaScreen (NVS) G Protein-Coupled Receptor Assay for rat Thyrotropin Releasing Hormone Receptor (TRH) (AID 2283329).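 Further: hit means lower bound tracer signal versus DMSO baseline.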 In outline:
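Test compounds are screened at 25 uM in duplicate against radioligand binding in rat forebrain membranes, with active pairs followed up over a concentration range. Detection uses filter-based radiodetection after a 4 h exposure.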

Structures are written as SMILES. Where “and” joins values, the source holds several entries; their conditions need not be identical. Equal values may be shown once. Records with an inconclusive call do not appear. Calls of active or inactive are those of the source. How the source made its calls: active means hit-call score of the fitted dose curve at least 0.9, where 1 is the maximum; inconclusive means response in the unintended direction; inactive means score below 0.9.

Usually AC50 stands for the midpoint of the concentration-response curve, whichever way the signal moves.

Chain of Estrogen receptor beta (Homo sapiens) (Q92731 whole entry, looked up, the tested form may be a part): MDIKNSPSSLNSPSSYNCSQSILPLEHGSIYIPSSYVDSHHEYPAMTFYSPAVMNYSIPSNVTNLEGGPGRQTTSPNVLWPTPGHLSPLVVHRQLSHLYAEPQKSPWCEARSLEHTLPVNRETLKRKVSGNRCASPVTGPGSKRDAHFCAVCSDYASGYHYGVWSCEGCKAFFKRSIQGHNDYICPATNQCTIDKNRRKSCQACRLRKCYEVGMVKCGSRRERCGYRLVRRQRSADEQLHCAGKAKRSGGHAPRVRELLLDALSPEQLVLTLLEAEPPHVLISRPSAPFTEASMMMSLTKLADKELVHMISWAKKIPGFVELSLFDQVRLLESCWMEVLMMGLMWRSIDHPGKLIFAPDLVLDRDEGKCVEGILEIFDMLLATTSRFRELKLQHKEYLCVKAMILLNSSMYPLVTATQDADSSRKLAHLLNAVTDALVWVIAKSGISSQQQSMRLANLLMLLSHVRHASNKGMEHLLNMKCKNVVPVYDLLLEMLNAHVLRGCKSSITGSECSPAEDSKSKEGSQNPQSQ
Chain of rat Thyrotropin Releasing Hormone Receptor (TRH), Trhr (gene 25570) (Q01717 whole entry, looked up): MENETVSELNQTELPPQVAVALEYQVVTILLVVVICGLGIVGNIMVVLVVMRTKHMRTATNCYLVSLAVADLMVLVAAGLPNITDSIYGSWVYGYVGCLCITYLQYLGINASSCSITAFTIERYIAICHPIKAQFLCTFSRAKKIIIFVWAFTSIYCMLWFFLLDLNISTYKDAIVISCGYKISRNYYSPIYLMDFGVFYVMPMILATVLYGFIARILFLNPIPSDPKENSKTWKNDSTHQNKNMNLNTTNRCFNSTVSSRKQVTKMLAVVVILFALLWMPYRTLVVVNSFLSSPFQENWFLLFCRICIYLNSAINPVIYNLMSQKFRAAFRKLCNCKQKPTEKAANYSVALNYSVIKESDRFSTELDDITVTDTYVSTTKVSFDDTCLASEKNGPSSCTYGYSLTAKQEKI
Chain of Androgen Receptor/SRC-1 Co-activator, AR (gene 367) (P10275 whole entry, looked up, the tested form may be a part): as the sequence (P10275 whole entry, looked up) above
Chain of human Peripheral-type Benzodiazepine Receptor (PBR), TSPO (gene 706) (P30536 whole entry, looked up): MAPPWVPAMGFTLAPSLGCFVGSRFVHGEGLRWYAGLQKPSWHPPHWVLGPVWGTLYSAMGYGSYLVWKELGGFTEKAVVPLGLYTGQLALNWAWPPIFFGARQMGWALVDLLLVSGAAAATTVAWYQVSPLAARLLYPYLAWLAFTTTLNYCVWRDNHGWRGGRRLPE
Chain of human Peroxisome Proliferator-activated Receptor alpha (PPARa), PPARA (gene 5465) (Q07869 whole entry, looked up): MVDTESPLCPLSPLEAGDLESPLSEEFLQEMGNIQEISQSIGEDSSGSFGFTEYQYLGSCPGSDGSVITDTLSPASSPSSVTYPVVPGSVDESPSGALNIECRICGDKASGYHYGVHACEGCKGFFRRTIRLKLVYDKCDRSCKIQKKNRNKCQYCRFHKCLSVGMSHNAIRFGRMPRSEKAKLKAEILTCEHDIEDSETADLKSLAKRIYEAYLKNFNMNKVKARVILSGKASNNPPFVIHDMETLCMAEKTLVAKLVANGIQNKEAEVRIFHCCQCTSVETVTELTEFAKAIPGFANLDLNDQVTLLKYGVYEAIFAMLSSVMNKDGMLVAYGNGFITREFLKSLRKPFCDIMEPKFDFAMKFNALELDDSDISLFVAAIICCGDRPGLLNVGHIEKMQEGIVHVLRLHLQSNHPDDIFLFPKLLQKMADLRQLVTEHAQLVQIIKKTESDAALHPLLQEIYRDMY
Chain of Retinoic acid receptor alpha (Homo sapiens) (P10276 whole entry, looked up): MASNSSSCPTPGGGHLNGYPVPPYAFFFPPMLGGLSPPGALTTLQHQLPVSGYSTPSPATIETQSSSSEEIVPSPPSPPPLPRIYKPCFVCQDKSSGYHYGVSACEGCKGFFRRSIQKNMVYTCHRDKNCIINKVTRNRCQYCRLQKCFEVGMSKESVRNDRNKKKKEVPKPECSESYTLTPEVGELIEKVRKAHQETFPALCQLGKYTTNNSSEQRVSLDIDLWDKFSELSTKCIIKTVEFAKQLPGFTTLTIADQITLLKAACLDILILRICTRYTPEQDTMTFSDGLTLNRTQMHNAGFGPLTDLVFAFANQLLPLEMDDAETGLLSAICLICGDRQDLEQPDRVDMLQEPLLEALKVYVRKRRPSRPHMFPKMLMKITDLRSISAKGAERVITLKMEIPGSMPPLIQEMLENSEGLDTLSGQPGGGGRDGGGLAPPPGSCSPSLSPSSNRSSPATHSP

As to `CCCCOC(=O)CCCCCCCC(=O)OCCCC`, the result in [1] and in assay [2] was inactive.

Turning to `Oc1c(Cl)cc(Cl)c(Cl)c1Cc1c(O)c(Cl)cc(Cl)c1Cl`, the half-maximal activity concentration (AC50) was 24 µM (active) in [3] and 5 µM (active) in assay [4]. In addition, the molecule was called inactive (in [5]; in the assay with PGR (gene 5241)).

Consider `C=C(C)[C@H]1CC=C(C)C(=O)C1`, for which, in [6], the AC50 is 25 µM (active). For the same molecule, in assay [4], the molecule was called inactive.

For the molecule `Nc1ccc(N)c2c1C(=O)c1ccccc1C2=O`, in assay [4], the outcome was inactive. Also, in assay [7], the AC50 is 35.3 µM (active).

For the molecule `OCc1cccc(Oc2ccccc2)c1`, the AC50 in assay [4] is 25 µM (active). The molecule was called inactive in assay [7].

As to `CCOc1ccc(N=Nc2ccc(C=Cc3ccc(N=Nc4ccc(OCC)cc4)cc3S(=O)(=O)O)c(S(=O)(=O)O)c2)cc1`, the AC50 in assay [6] was 0.00187 µM (active); in [8] it was 5.82 µM (active); in assay [4], 17.7 µM (active); in [9], 12.9 µM (active); in [10], 9.11 µM (active).

For the molecule `Oc1ccc2cc(SSc3ccc4cc(O)ccc4c3)ccc2c1`, the AC50 in assay [4] is 31.9 µM (active).

`CCCCCC(=O)CC`: the call in [11] and in [10] was inactive.

Consider `CN(C)C(=S)SC(=S)N(C)C`, for which the call in [8] was inactive.

For `C=C1CC[C@H](O)C/C1=C/C=C1\CCC[C@]2(C)[C@@H]([C@H](C)/C=C/[C@H](C)C(C)C)CC[C@@H]12`, the AC50 in assay [4] was 28.4 µM (active). In assay [2], the molecule was called inactive.

Take `O=[N+]([O-])c1ccc(O)cc1C(F)(F)F`: the molecule was classed as inactive in [11] and in [10].

For the molecule `BrCc1cccc(Oc2ccccc2)c1`, the AC50 in [4] is 25 µM (active). Moreover, in assay [7], the outcome was inactive.

On to `O=C1OC[C@H](Cc2cccc(O)c2)[C@H]1Cc1cccc(O)c1`, for which the AC50 in assay [6] was 8.4 µM (active) and 3.26 µM (active); in assay [8], 5.43 µM (active); in assay [4], 4.16 µM (active).

In the case of `CC(C=O)Cc1ccc(C(C)(C)C)cc1` (centres undefined), the result in [11] and in assay [2] was inactive.

Take `OC[C@H]1O[C@@H]2O[C@H]3[C@H](O)[C@@H](O)[C@@H](O[C@H]4[C@H](O)[C@@H](O)[C@@H](O[C@H]5[C@H](O)[C@@H](O)[C@@H](O[C@H]6[C@H](O)[C@@H](O)[C@@H](O[C@H]7[C@H](O)[C@@H](O)[C@@H](O[C@H]8[C@H](O)[C@@H](O)[C@@H](O[C@H]9[C@H](O)[C@@H](O)[C@@H](O[C@H]1[C@H](O)[C@H]2O)O[C@@H]9CO)O[C@@H]8CO)O[C@@H]7CO)O[C@@H]6CO)O[C@@H]5CO)O[C@@H]4CO)O[C@@H]3CO`: the result in assay [11] and in [10] was inactive.
